# Values joined by “and” are separate entries in the source; they are usually repeats but may differ in a detail not shown here. Equal values may be shown once. Where a name gives a salt, the structure may show the parent alone.
# Assays:
# Assay in all cases: cell viability relative to vehicle control; higher = less cytotoxic
# Settings in all cases: 10 µM
# K562 = tested on: K562
# How it was run: (§1)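 Four leukaemia lines, as CRISPR-edited mutant clones and isogenic wild-type clones, were tested against Selleck bioactive, kinase and epigenetic probe libraries after removal of identity-inconsistent compounds. Cells were exposed to a single 10 µM dose for 48 h, and CellTiter-Glo luminescence was then read. Viability was calculated relative to the on-plate vehicle control.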
# MARIMO = tested on: MARIMO
# How it was run: as §1
# MOLM14 = tested on: MOLM14
# How it was run: as §1
# OCI-AML2 = tested on: OCI-AML2
# How it was run: as §1
Structure (SMILES),cell viability (K562; SRSF2 genotype: SRSF2 P95H/wt),cell viability (K562; SRSF2 genotype: SRSF2 wt/wt) [%],cell viability (MARIMO; SRSF2 genotype: SRSF2 P95H/wt) [%],cell viability (MARIMO; SRSF2 genotype: SRSF2 wt/wt) [%],cell viability (MOLM14; SRSF2 genotype: SRSF2 P95H/wt) [%],cell viability (MOLM14; SRSF2 genotype: SRSF2 wt/wt) [%],cell viability (OCI-AML2; SRSF2 genotype: P95H/wt) [%],cell viability (OCI-AML2; SRSF2 genotype: wt/wt) [%]
COc1ccc(Cn2ccc3ccc(C(=O)NO)cc32)cc1,91.2% and 87.7%,84.4,65.9,75.9,84.1,81.6,69.3,75.5
NC(=O)N1c2ccccc2CC(=O)c2ccccc21 [Oxcarbazepine],89% and 97.3%,94.8,85.3,99.1,73.4,92.3,86,86.9
CCCN[C@H]1CCc2nc(N)sc2C1 [Pramipexole (Mirapex)],102% and 81.8%,83.3,81.9,83.9,71.3,84.3,80.9,87.8
CC(=O)O[C@H]1CC(=O)OC(C)(C)[C@@H]2CC(=O)[C@]3(C)[C@H](CC[C@@]4(C)[C@@H](c5ccoc5)OC(=O)[C@H]5O[C@]543)[C@@]12C [Nomilin],101% and 95.9%,97.8,87.1,105,99.2,104,94.8,101
C=C1CCC[C@]2(C)Cc3occ(C)c3C[C@@H]12 [Atractylon],104% and 98.2%,97.5,98.4,99,103,99.3,95,98
NCCc1c[nH]cn1 [Histamine 2HCl],99% and 106%,105,96.7,96.1,69,82.3,110,88.3
CC(=O)O[C@H](CC=C(C)C)C1=CC(=O)c2c(O)ccc(O)c2C1=O [Acetylshikonin],4.63% and 1.27%,1.38,0.73,0.66,0.73,0.53,0.72,0.59
NCc1ccc(S(N)(=O)=O)cc1 [Mafenide Acetate],102% and 98.3%,94.8,95.8,106,91.9,101,102,110
N#CC(=Cc1ccc(-c2cc(Cl)ccc2Cl)o1)C(=O)Nc1cccc2ncccc12,101% and 104%,91.8,99.1,99.8,116,112,88.3,92
"O=Cc1ccc(O)c(O)c1 [3,4-Dihydroxybenzaldehyde]",95.8% and 92.8%,93.7,77.4,91.9,91.3,99.4,88.9,92.4
CC1(C)OC[C@@H](COC(=O)CCc2ccc(OC[C@@H](O)CNCCNC(=O)N3CCOCC3)cc2)O1 [Landiolol hydrochloride],93.9% and 87.6%,101,97.6,92.6,97.6,98.2,98.3,102
Cn1cc(-c2[nH]c3cc(NC(=O)[C@H](N)C4CCCCC4)cc4c3c2C=NNC4=O)cn1,2.84% and 6.35%,4.41,32.7,26.9,0.83,0.37,5.09,8.02
O=c1nc(N2CCOCC2)oc2c(-c3cccc4c3sc3ccccc34)cccc12,92.3% and 93.3%,90.1,93.2,102,82.6,81.6,75.1,80.3
CN(C)C(=O)COC(=O)Cc1ccc(OC(=O)c2ccc(NC(=N)N)cc2)cc1 [Camostat Mesilate (FOY-305)],100% and 101%,96.3,108,98.4,106,98.8,100,99.6
COC(=O)[C@H](Cc1ccccc1)NC(=O)[C@@H](N)CC(=O)O [Aspartame],101% and 92.2%,91.6,102,101,98.8,97.1,93.6,92.1
COc1ccc(-c2oc3c(CC=C(C)C)c(O[C@@H]4O[C@H](CO)[C@@H](O)[C@H](O)[C@H]4O)cc(O)c3c(=O)c2O[C@@H]2O[C@@H](C)[C@H](O)[C@@H](O)[C@H]2O[C@@H]2O[C@@H](C)[C@H](O)[C@@H](O)[C@H]2O)cc1 [Epmedin C],104% and 108%,106,100,103,107,105,103,107
COc1ccc2c(c1)c(CC(=O)OCC(=O)O)c(C)n2C(=O)c1ccc(Cl)cc1 [Acemetacin (Emflex)],101% and 98.4%,93.5,97.8,94.9,95.4,98.6,108,104
CC(C)[N+]1(C)[C@@H]2CC[C@H]1C[C@@H](OC(=O)C(CO)c1ccccc1)C2 (stereo not given in full) [Ipratropium bromide],113% and 109%,105,99.5,105,99.8,105,99.1,118
NC(=O)c1cc(F)cc2c1C(=O)N(C1CCN(C3CCC(F)(F)CC3)CC1)C2,97.3% and 103%,95.7,96.4,106,82.6,97.3,87.5,96.1
CN1CCc2c(c3ccccc3n2Cc2ccc(C(=O)NO)cc2)C1 [Tubastatin A hydrochloride],77.4% and 88.8%,84.6,67,66.5,43.8,43.6,51.1,49.9

# — the supplement of paper PMC10981050
